Bioassay records from PubChem BioAssay.
An excerpt weighted towards active compounds, which were near 2.3% of everything screened.
Rce1 inh – blocks yeast Ras-converting enzyme. Q03530. yeast membranes, quenched prenylated peptide cleavage fluorescence. calls only. 0.27% of 290,000 active. AID 2563;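 active = fall in fluorescence gain of 50% or more versus controls, with final raw signal at or below 3038400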
PfM18AAP inh-1 – blocks P. falciparum M18 aspartyl aminopeptidase. recombinant PfM18AAP, H-Glu-NHMec fluorogenic cleavage. inhibition, % at 7.35 µM. 1.2% of 290,000 active. AID 1822;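 active = inhibition above the campaign mean inhibition over all tested compounds plus 3 SD, cut at about 28% in these data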
DNA FID counter – counter-screen for HCV NS3 helicase inhibitors: DNA intercalator displacement; 0.17% of 290,000 active; inhibition, % at 7.9 µM; DNA fluorescent intercalator displacement, fluorescence; in the data active = inhibition above about 37%;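 also: higher means more ethidium bromide displaced from hairpin DNA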
Kir21 inh – Kir2.1 (mouse) channel inhibition. P35561. HEK293-Kir2.1, FluxOR thallium flux fluorescence; stronger effect = lower value. B-score at 10 µM. 0.85% of 310,000 active;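 active = fluorescence ratio B-score at or below minus 3 SD of library scores, with starting-brightness B-score within 2 SD, cut at about -4.2 in these data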;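 also: channel flux triggered by added potassium and thallium sulfate stimulus; B-score of peak minus minimum fluorescence over baseline after thallium stimulus; more negative B-score means stronger Kir2.1 block with less thallium influx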
Target sequence (P35561 whole entry, looked up): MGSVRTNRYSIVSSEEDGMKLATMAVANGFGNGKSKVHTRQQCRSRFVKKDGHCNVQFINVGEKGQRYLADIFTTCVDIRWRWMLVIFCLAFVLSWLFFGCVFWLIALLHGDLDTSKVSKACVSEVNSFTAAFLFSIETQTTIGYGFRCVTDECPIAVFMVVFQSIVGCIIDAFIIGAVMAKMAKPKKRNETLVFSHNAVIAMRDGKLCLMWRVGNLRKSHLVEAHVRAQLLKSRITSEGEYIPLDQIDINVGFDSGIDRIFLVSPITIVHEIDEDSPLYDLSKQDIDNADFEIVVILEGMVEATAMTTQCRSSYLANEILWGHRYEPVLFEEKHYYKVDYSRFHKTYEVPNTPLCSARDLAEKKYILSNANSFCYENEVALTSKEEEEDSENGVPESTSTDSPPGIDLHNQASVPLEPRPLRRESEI
PfM18AAP inh-2 – PfM18AAP inhibition, confirmation; 28% of 2,400 active; shares compounds with PfM18AAP inh-1; recombinant PfM18AAP, H-Glu-NHMec fluorogenic cleavage; inhibition, % at 7.35 µM;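 active = mean inhibition over replicate wells above the hit cutoff set for the earlier primary screen, cut at about 29% in these data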
CTSL1 counter – Cathepsin L (human) inhibition, confirmation; inhibition, % at 5.96 µM; AID 2178; purified cathepsin L1, Z-Leu-Arg-MCA fluorescence; 2,400 tested, under 10 active; shares compounds with PfM18AAP inh-1;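 active = average inhibition across replicates above the hit cutoff set in the earlier primary screen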
Numbers stand for hits; 0 = inactive; - = not tested or not shown.

SMILES	Rce1 inh	PfM18AAP inh-1	DNA FID counter	Kir21 inh	PfM18AAP inh-2	CTSL1 counter
O=C(CP(=O)(c1ccccc1)c1ccccc1)Nn1cnnc1	0	34	0	0	49	0
Clc1cncc(Cl)c1NNc1c2ccccc2nc2ccccc12	0	0	0	0	-	-
O=C(Nc1ccc(N2CCN(C(=O)c3ccccc3F)CC2)cc1)c1ncn[nH]1	0	38.9	0	0	0	0
COC(=O)c1ccccc1NCc1cc(=O)oc2cc(O)c(O)cc12	0	34.0	0	0	0	0
CCOc1ccc(N=c2scc(-c3ccccc3)n2CCO)cc1	0	0	0	0	-	-
COCc1cc(CN2CCCC(C(=O)Nc3ccc(-c4ccco4)cc3)C2)ccc1OC (configuration not stated)	0	0	0	0	-	-
Cc1ccc(-n2c(COc3ccccc3)n[nH]c2=S)cc1	0	0	0	0	-	-
CC(C)(C)c1nnc(NC(=O)c2ccc3c(c2)OCO3)s1	0	42.6	0	0	0	0
Cc1ccnc(NC(=O)C2CC(=O)N(c3ccc4c(c3)OCCO4)C2)c1 (configuration not stated)	0	0	0	0	-	-
COc1ccc(NC(=S)NNC(=O)c2cccs2)cc1	0	0	0	0	-	-
O=C(Cc1ccccc1)N/N=C/c1ccc(OCC(=O)Nc2ccccc2)cc1	0	0	0	0	-	-
O=C(NCCc1ccccc1)c1ccc(CS(=O)(=O)c2ccc(Br)cc2)o1	0	0	0	0	-	-
CCOC(=O)c1c(CN(C)C)n(-c2ccccc2)c2cc(Br)c(OC)cc12	0	0	0	0	-	-
O=C(Nc1cccc(Cl)c1)N(CCN1CCOCC1)Cc1ccccc1F	0	71	0	0	0	0
O=c1cc(CN2CCOCC2)c2ccc(O)c(O)c2o1	0	36	0	0	0	0
C/C(=N/NS(=O)(=O)c1cc(C)ccc1C)c1ccc2c(c1)OCO2	0	0	0	0	-	-
COc1cc(OC)c(OC)cc1CN(C)CC1CCCN(CCc2ccccc2F)C1 (configuration not stated)	0	0	0	0	-	-
COCCOc1ccc(C(F)(F)F)cc1NC(=O)CN1C(=O)NC2(CCc3ccccc32)C1=O (configuration not stated)	0	-	-	0	-	-
Cc1ncc(CO)c(/C=N/NC(=O)c2ccccc2Br)c1O	0	34.8	0	0	0	0
CCOC(=O)C1=C(COC(=O)/C=C/c2ccc(OC)cc2OC)NC(=O)NC1C (configuration not stated)	0	-	-	0	-	-
O=C(CN1CCN(S(=O)(=O)c2ccc(Cl)cc2)CC1)NC1CC1	0	0	0	0	-	-
O=C(N/N=C/c1ccc[nH]1)c1cc2ccccc2cc1O	0	39	0	0	0	0
CCN(CC)CCNC(=O)CCc1c(C)nc2c(c(C)nn2-c2ccc(C)c(C)c2)c1C	0	0	0	0	-	-
N#CCC(=O)N/N=C/c1ccc(OCC(=O)Nc2ccc(F)cc2)cc1	0	42	0	0	0	0
Cc1cc(C)c(C(=O)C(C)OC(=O)c2ccccn2)cc1C (configuration not stated)	0	0	0	0	-	-
SMILES	Rce1 inh	PfM18AAP inh-1	DNA FID counter	Kir21 inh	PfM18AAP inh-2	CTSL1 counter
O=C(NCCC(=O)N1CCC2(CC1)NCCc1[nH]cnc12)c1ccc(F)c(F)c1	0	0	0	0	-	-
COc1ccc(C2CC(=O)N3CN(c4ccc(C)c(Cl)c4)CSC3=C2C#N)cc1 (configuration not stated)	0	0	0	0	-	-
O=C(Nc1cccc(Cl)c1)N(CCN1CCOCC1)Cc1cccc(Cl)c1	0	0	0	0	-	-
NC1=NC[C@H](Cc2ccc(O)cc2)N1CCCCC1CCCCC1	0	-	-	0	-	-
Cc1ccc(C(=O)CSc2nnc(-c3cccs3)n2C)o1	0	0	0	0	-	-
C=CCNC(=O)c1sc(=S)n(-c2ccc(C(=O)OCC)cc2)c1N	0	42	0	0	0	0
CC1c2ccsc2CCN1C(=O)NC(=O)c1ccc(Cl)cc1 (configuration not stated)	0	0	0	0	-	-
O=C(CCC(=O)OCC(=O)c1ccc([N+](=O)[O-])cc1)NC1CCCCC1	0	34	0	0	0	0
Cc1c(CCC(=O)N[C@@H](CC(C)C)C(=O)O)c(=O)oc2cc3oc4c(c3cc12)CCCC4	0	0	0	0	-	-
c1ccc(Nc2nc(-c3cccs3)cs2)nc1	0	0	0	0	-	-
Cc1c(O)ccc(/C=N/Nc2ncccc2[N+](=O)[O-])c1O	0	43	0	0	0	0
Oc1cccc(Nc2c3ccccc3nc3ccccc23)c1	0	37	42	0	0	0
Cc1noc(C)c1C(=O)NNc1cc(Cl)ccc1Cl	0	36.1	0	0	0	0
CCOC(=O)/C(=C/C=C1\Sc2ccccc2N1CC)C(C)=O	0	43	0	0	0	0
O=C(O)c1csc(N/N=C/c2ccc(Br)cc2)n1	0	33.2	0	0	0	0
Cc1c(NC(=O)CN2CCN(c3ccc(O)cc3)CC2)c(=O)n(-c2ccccc2)n1C	0	38.8	0	0	0	0
Nc1nc(-c2ccco2)c(-c2ccco2)s1	0	37.7	0	0	0	0
CC(=O)c1sc2nsc(SCCN3CCCCC3)c2c1N	0	33	0	0	0	0
Cc1cc(C)c2nc(-c3ccccn3)cc(C(=O)Nn3cnnc3)c2c1	0	44	0	0	29	0
COc1ccccc1C(=O)N/C(=C\c1cn(C)c2ccccc12)C(=O)NCCCN1CCOCC1	0	0	0	0	-	-
CCC(C)c1ccc(O)c(N)c1 (configuration not stated)	0	63.7	0	0	69.5	0
N#Cc1cnc2ncnn2c1-c1ccccc1	0	56	0	0	0	0
CCCN1C(=O)N(C)C(N(O)C(=O)NC)C1(C)C (configuration not stated)	0	0	0	-	-	-
Fc1ccc(N=c2ssnc2Cl)c(F)c1	0	31.7	0	0	0	0
O=C(NNc1ccc([N+](=O)[O-])cc1)C1CC1c1ccccc1 (configuration not stated)	0	43.1	0	0	0	0
SMILES	Rce1 inh	PfM18AAP inh-1	DNA FID counter	Kir21 inh	PfM18AAP inh-2	CTSL1 counter
Cc1ccccc1-n1c(C)cc(/C=N/Nc2ccc([N+](=O)[O-])cn2)c1C	0	45	0	0	0	0
COc1ccc(C)cc1NC(=O)c1ccc(S(=O)(=O)N2CCCCC2)cc1	-	0	0	0	-	-
O=S(=O)(NNc1ccc(F)cc1F)c1cccc(Cl)c1	0	36.1	0	0	0	0
Cc1nc2ncccn2c1-c1csc(Nc2ccc(O)cc2)n1	0	41	0	0	43	0
O=C(/C=C/c1cccs1)N1CCCCC1	0	0	0	0	-	-
O=C(O[C@@H]1OC2COC(=O)c3cc(O)c(O)c(O)c3-c3c(cc(O)c(O)c3O)C(=O)O[C@@H]([C@H]1O)[C@@H]2O)c1cc(O)c(O)c(O)c1	0	62	0	0	45	0
Cc1ccc(S(=O)(=O)N(C)C)cc1NC(=O)c1cc(=O)c2ccccc2o1	0	0	0	0	-	-
Cc1ccc(Nc2nc(-c3ccc(O)c(O)c3)cs2)nc1	0	63	0	0	43	0
O=C(COC(=O)c1ccccc1SCC(=O)NC1CCS(=O)(=O)C1)NC1CCS(=O)(=O)C1 (configuration not stated)	0	0	0	0	-	-
COc1ccc(CN2CCN(S(=O)(=O)c3ccc(F)cc3)CC2)c(OC)c1OC	0	0	0	0	-	-
CCc1cc(=O)oc2cc(C)cc(OC(C)C(=O)NCc3cccnc3)c12 (configuration not stated)	0	0	0	0	-	-
O=[N+]([O-])c1ccc(N/N=C/c2ccc(OCc3cccc4ccccc34)cc2)nc1	0	45	0	0	0	0
COc1ccc(NC(=O)c2ccccc2-c2ccccc2)cc1	0	0	0	0	-	-
Oc1ccc(/C=N/N(Cc2ccccc2)c2ccccc2)c(O)c1O	0	50	0	0	0	0
